# From publication PMC8384837, “Expanding the binding specificity for RNA recognition by a PUF domain”
# Columns and labels:
# Assay in all cases: yeast three-hybrid, YBZ-1, SC-Leu-His + 0.5 mM 3-AT, 4 days
# Conditions in all cases: tags: N-Gal4 AD-HA kept; label: inside an RPR1-promoter hybrid RNA with tandem MS2 sites; ssRNA
# PUM1 PUF domain R3-ARV = PUM1 PUF domain R3-ARV (Homo sapiens, UniProt Q14671 828-1176, C935A;Q939V)
# Procedure, shortened: (§1)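 Each repeat of the Pumilio-1 PUF domain was randomized at its three base-contacting residues, and these libraries were co-expressed from a centromeric plasmid with matching RNA elements in strain YBZ-1. After four days on SC-Leu (input) or SC-Leu-His + 0.5 mM 3-AT (selection), the repeat regions were PCR-amplified and Illumina-sequenced. The interaction score compares variant frequency between input and selection as a log change, computed in log2 with a pseudocount of 1 for absent variants.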
# PUM1 PUF domain R7-ECA = PUM1 PUF domain R7-ECA (Homo sapiens, UniProt Q14671 828-1176, S1079E;N1080C;E1083A)
# Procedure, shortened: as §1
# PUM1 PUF domain R1-RVE = PUM1 PUF domain R1-RVE (Homo sapiens, UniProt Q14671 828-1176, S863R;R864V;Q867E)
# Procedure, shortened: as §1
# PUM1 PUF domain R1-NVR = PUM1 PUF domain R1-NVR (Homo sapiens, UniProt Q14671 828-1176, S863N;R864V;Q867R)
# Procedure, shortened: as §1
# PUM1 PUF domain R5-RQR = PUM1 PUF domain R5-RQR (Homo sapiens, UniProt Q14671 828-1176, C1007R;R1008Q;Q1011R)
# Procedure, shortened: as §1
# PUM1 PUF domain R5-AYM = PUM1 PUF domain R5-AYM (Homo sapiens, UniProt Q14671 828-1176, C1007A;R1008Y;Q1011M)
# Procedure, shortened: as §1
# PUM1 PUF domain R2-VWP = PUM1 PUF domain R2-VWP (Homo sapiens, UniProt Q14671 828-1176, N899V;Y900W;Q903P)
# Procedure, shortened: as §1
# PUM1 PUF domain R5-RKM = PUM1 PUF domain R5-RKM (Homo sapiens, UniProt Q14671 828-1176, C1007R;R1008K;Q1011M)
# Procedure, shortened: as §1
# PUM1 PUF domain R4-YRM = PUM1 PUF domain R4-YRM (Homo sapiens, UniProt Q14671 828-1176, N971Y;H972R;Q975M)
# Procedure, shortened: as §1
# PUM1 PUF domain R8-FWR = PUM1 PUF domain R8-FWR (Homo sapiens, UniProt Q14671 828-1176, N1122F;Y1123W;Q1126R)
# Procedure, shortened: as §1
# Chain of PUM1 PUF domain R1-RVE (Q14671 828-1176 S863R/R864V/Q867E): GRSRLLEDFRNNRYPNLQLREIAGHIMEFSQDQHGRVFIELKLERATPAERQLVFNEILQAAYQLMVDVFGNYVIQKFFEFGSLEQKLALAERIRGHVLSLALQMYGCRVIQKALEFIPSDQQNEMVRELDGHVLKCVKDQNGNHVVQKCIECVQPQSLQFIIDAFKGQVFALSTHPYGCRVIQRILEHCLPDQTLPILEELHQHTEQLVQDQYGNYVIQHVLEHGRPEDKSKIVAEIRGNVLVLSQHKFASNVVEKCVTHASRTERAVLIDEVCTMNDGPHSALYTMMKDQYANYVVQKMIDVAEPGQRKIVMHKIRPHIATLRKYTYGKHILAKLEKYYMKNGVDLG
# Chain of PUM1 PUF domain R5-RQR (Q14671 828-1176 C1007R/R1008Q/Q1011R): as the sequence (Q14671 828-1176 S863R/R864V/Q867E) above, with R36S, V37R, E40Q, C180R, R181Q, Q184R counted along it
# Chain of PUM1 PUF domain R7-ECA (Q14671 828-1176 S1079E/N1080C/E1083A): as the sequence (Q14671 828-1176 S863R/R864V/Q867E) above, with R36S, V37R, E40Q, S252E, N253C, E256A counted along it
# Chain of PUM1 PUF domain R8-FWR (Q14671 828-1176 N1122F/Y1123W/Q1126R): as the sequence (Q14671 828-1176 S863R/R864V/Q867E) above, with R36S, V37R, E40Q, N295F, Y296W, Q299R counted along it
# Chain of PUM1 PUF domain R3-ARV (Q14671 828-1176 C935A/Q939V): as the sequence (Q14671 828-1176 S863R/R864V/Q867E) above, with R36S, V37R, E40Q, C108A, Q112V counted along it
# Chain of PUM1 PUF domain R1-NVR (Q14671 828-1176 S863N/R864V/Q867R): as the sequence (Q14671 828-1176 S863R/R864V/Q867E) above, with R36N, E40R counted along it
# Chain of PUM1 PUF domain R5-RKM (Q14671 828-1176 C1007R/R1008K/Q1011M): as the sequence (Q14671 828-1176 S863R/R864V/Q867E) above, with R36S, V37R, E40Q, C180R, R181K, Q184M counted along it
# Chain of PUM1 PUF domain R2-VWP (Q14671 828-1176 N899V/Y900W/Q903P): as the sequence (Q14671 828-1176 S863R/R864V/Q867E) above, with R36S, V37R, E40Q, N72V, Y73W, Q76P counted along it
# Chain of PUM1 PUF domain R4-YRM (Q14671 828-1176 N971Y/H972R/Q975M): as the sequence (Q14671 828-1176 S863R/R864V/Q867E) above, with R36S, V37R, E40Q, N144Y, H145R, Q148M counted along it
# Chain of PUM1 PUF domain R5-AYM (Q14671 828-1176 C1007A/R1008Y/Q1011M): as the sequence (Q14671 828-1176 S863R/R864V/Q867E) above, with R36S, V37R, E40Q, C180A, R181Y, Q184M counted along it
sequence,measurement,setting,value
GGCUAGAACUAGUGGAUCCCCCGGCGCCCGGCGGCUCGAGCCCGGGUAAGUGUAAUUAGUCUGCAUGCCGCCGGGCGCCAUGCCUGCAGGUCGACUCUAGAAAACAUG,binding signal,PUM1 PUF domain R3-ARV,1.96 log2 enrichment (interaction score)
GGCUAGAACUAGUGGAUCCCCCGGCGCCCGGCGGCUCGAGCCCGGGUAAGUCUAAAUAGUCUGCAUGCCGCCGGGCGCCAUGCCUGCAGGUCGACUCUAGAAAACAUG,binding signal,PUM1 PUF domain R7-ECA,1.26 log2 enrichment (interaction score)
GGCUAGAACUAGUGGAUCCCCCGGCGCCCGGCGGCUCGAGCCCGGGUAAGUGUAAAUCGUCUGCAUGCCGCCGGGCGCCAUGCCUGCAGGUCGACUCUAGAAAACAUG,binding signal,PUM1 PUF domain R1-RVE,2.37 log2 enrichment (interaction score)
same,binding signal,PUM1 PUF domain R1-NVR,5.44 log2 enrichment (interaction score)
GGCUAGAACUAGUGGAUCCCCCGGCGCCCGGCGGCUCGAGCCCGGGUAAGUGUCAAUAGUCUGCAUGCCGCCGGGCGCCAUGCCUGCAGGUCGACUCUAGAAAACAUG,binding signal,PUM1 PUF domain R5-RQR,4.51 log2 enrichment (interaction score)
same,binding signal,PUM1 PUF domain R5-AYM,2.95 log2 enrichment (interaction score)
GGCUAGAACUAGUGGAUCCCCCGGCGCCCGGCGGCUCGAGCCCGGGUAAGUUUAAAUAGUCUGCAUGCCGCCGGGCGCCAUGCCUGCAGGUCGACUCUAGAAAACAUG,binding signal,PUM1 PUF domain R7-ECA,3.96 log2 enrichment (interaction score)
GGCUAGAACUAGUGGAUCCCCCGGCGCCCGGCGGCUCGAGCCCGGGUAAGUGUAAAUUGUCUGCAUGCCGCCGGGCGCCAUGCCUGCAGGUCGACUCUAGAAAACAUG,binding signal,PUM1 PUF domain R1-RVE,2.57 log2 enrichment (interaction score)
same,binding signal,PUM1 PUF domain R1-NVR,3.93 log2 enrichment (interaction score)
GGCUAGAACUAGUGGAUCCCCCGGCGCCCGGCGGCUCGAGCCCGGGUAAGUGUAAAUGGUCUGCAUGCCGCCGGGCGCCAUGCCUGCAGGUCGACUCUAGAAAACAUG,binding signal,PUM1 PUF domain R1-RVE,1.35 log2 enrichment (interaction score)
GGCUAGAACUAGUGGAUCCCCCGGCGCCCGGCGGCUCGAGCCCGGGUAAGUGUAAAAAGUCUGCAUGCCGCCGGGCGCCAUGCCUGCAGGUCGACUCUAGAAAACAUG,binding signal,PUM1 PUF domain R2-VWP,4.15 log2 enrichment (interaction score)
GGCUAGAACUAGUGGAUCCCCCGGCGCCCGGCGGCUCGAGCCCGGGUAAGUGUUAAUAGUCUGCAUGCCGCCGGGCGCCAUGCCUGCAGGUCGACUCUAGAAAACAUG,binding signal,PUM1 PUF domain R5-RQR,4.81 log2 enrichment (interaction score)
GGCUAGAACUAGUGGAUCCCCCGGCGCCCGGCGGCUCGAGCCCGGGUAAGUGUAAAUAGUCUGCAUGCCGCCGGGCGCCAUGCCUGCAGGUCGACUCUAGAAAACAUG,binding signal,PUM1 PUF domain R5-RQR,1 log2 enrichment (interaction score)
same,binding signal,PUM1 PUF domain R5-RKM,2.32 log2 enrichment (interaction score)
same,binding signal,PUM1 PUF domain R4-YRM,2.31 log2 enrichment (interaction score)
same,binding signal,PUM1 PUF domain R8-FWR,3.71 log2 enrichment (interaction score)
same,binding signal,PUM1 PUF domain R3-ARV,3.82 log2 enrichment (interaction score)
GGCUAGAACUAGUGGAUCCCCCGGCGCCCGGCGGCUCGAGCCCGGGUAAGCGUAAAUAGUCUGCAUGCCGCCGGGCGCCAUGCCUGCAGGUCGACUCUAGAAAACAUG,binding signal,PUM1 PUF domain R8-FWR,3.91 log2 enrichment (interaction score)
